Compounds without any hit were thinned out: in the full panel of roughly 79,000, 15% have a hit. A number with no mark means an inactive call. Activity calls are given as the source filed them. No stated cut-off is given here; in the data, active means growth inhibition above about 70%; inactive means the rest.

This assay can be described thus: NCI Yeast Anticancer Drug Screen. Data for the rad50 strain (AID 155).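 Further: 0% = growth of vehicle-only cultures of the same strain.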 The conditions noted are these: S. cerevisiae rad50 strain growth inhibition; at 50.0 µM; hits give high values. The method in brief: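 DNA repair mutant yeast, compound exposure, growth read-out; inhibition is taken relative to vehicle.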
Regarding `O=C1NC(=S)NC(=O)C1=Cc1cc2c(cc1[N+](=O)[O-])OCO2`, the growth inhibition was 0.45%.

As to `O=S(=O)(O)c1ccc(Cl)cc1`, the growth inhibition is -0.45%. For `CCN(CC)c1cccc(OC(=O)NC)c1`, the growth inhibition is 0.55%. Under `O=C1OC(Br)c2ccccc21` (stereo not given) stands -11.4%; under `CCOP(=O)(OCC)O/N=C(/c1ccccc1)C(C)C`, 25.4%.

For `Cc1cc2[nH]c3c(C#N)c(OC(=O)N(C)C)c(-c4ccccc4)c(=O)n3c2cc1C`, the growth inhibition was -8.75%. For `CC(=O)Nc1cc([As](C)(=O)O)ccc1O` the value was -10.3%; for `COc1ccc(N2CC=C(c3ccccc3)OP2(=O)N(CCCl)CCCl)cc1` (stereo not given), -49.8%. For `CC(=O)CC(C)=O.CC(=O)CC(C)=O.[Cl][Sn][c]1ccccc1` the value was 40.8%; for `COP(=S)(c1ccccc1)N(C)C(=O)Oc1cccc(C(C)C)c1` (stereo not given), 21.2%.

In the case of `O=NNc1ccc(C(F)(F)F)cn1`, the growth inhibition was -7.95%. Under `CC1(C)N=C(N)N=C(N)N1c1cccc(CCCCc2ccc(S(=O)(=O)F)c(Cl)c2)c1` stands 99.5% (active); under `Cc1cc([N+](=O)[O-])c(N)c([N+](=O)[O-])c1`, -1.55%. For `CNC(=O)N1CN(c2ccccc2)C2(CCN(Cc3ccccc3)CC2)C1=O`, the growth inhibition was -29.4%. Regarding `CC([OH2+])CNCCN.CC([OH2+])CNCCN.O=[N+]([O-])[O-].[Cu+2]` (stereo not given), the growth inhibition is -10.1%. On to `[Cl][Co][Br].[NH-]CC[NH-].[NH-]CC[NH-]`, for which the growth inhibition is -12.7%.

For the compound `[C-]#[O+].[C-]#[O+].[C-]#[O+].[C-]#[O+].[C-]#[O+].[C-]#[O+].[C-]#[O+].[C-]#[O+].[C-]#[O+].[CH2-]C.[Co].[Co].[Co]`, the growth inhibition was 25.6%. Under `CCOP(=O)(OCC)C(C)(C)OC(=O)NC#N` stands -24.2%; under `O=C(NC(Cl)=C(Cl)Cl)P(=O)(c1ccccc1)c1ccccc1`, -16.6%.

In the case of `O=NC1C(=O)NC(=O)NC1=O`, the growth inhibition was 1.75%. Under `N#CC(C#N)=Cc1ccc(C=C(C#N)C#N)cc1` stands -30.4%; under `O=S(=O)(O)C1CCC(O)C2[N-]CCCC21.O=S(=O)(O)C1CCC(O)C2[N-]CCCC21.[Ni+2]` (stereo not given), 50.8%. `CC(=O)Nc1cc([As](=O)(O)O)ccc1O`: the growth inhibition is 31.6%. For the compound `O=[N+]([O-])c1ccc(OCc2ccc(S(=O)(=O)F)cc2Cl)c(Cl)c1`, the growth inhibition is 1.45%.

For `CCOP(=O)(OCC)O/N=C(/C#N)c1ccccc1`, the growth inhibition was 11.3%.

For the compound `CC1(C)C(=O)/C(=N\O)C[C@@]2(C)C1=CC[C@@H]1[C@@H]2CC[C@]2(C)C(=O)/C(=N/O)C[C@@H]12`, the growth inhibition was 1.55%. For `CC(=O)OCC1OC([Se-])C(OC(C)=O)C(OC(C)=O)C1OC(C)=O.N#CCC[PH+](CCC#N)CCC#N.[Au+]` (stereo not given) the value was 7.35%; for `c1ccc(C(c2ccccc2)C2CCNCC2)cc1`, 29.1%; for `O=CC1(c2ccccc2)CCNCC1`, -0.95%. For `CCOC(=O)/C=C1/C=C(C)CC(C)(C)C1` (tested in a mixture with another compound) the value was -0.3%.

Take `O=C1OC(c2ccccc2)(c2ccccc2)C(=O)OC1(c1ccccc1)c1ccccc1`: the growth inhibition is 16.7%.

For the compound `CCOc1ccccc1C=C(C#N)C#N`, the growth inhibition is -2.25%. Consider `CC(=O)Nc1cc([As]=O)ccc1O` (stereo not given), for which the growth inhibition is 29.2%.

Take `CCC1(CC)C(=O)NC(=NCCCC(N)C(=O)O)NC1=O` (stereo not given): the growth inhibition is 8.75%.

For the compound `O=[As](c1ccccc1)(c1ccccc1)c1ccc(Br)cc1`, the growth inhibition is 31.1%.

`C[N+]1([O-])C2CCC1CC(O)C2` (stereo not given): the growth inhibition was 4.1%. Under `CC(Br)C(=O)C(CCN(C)C)(c1ccccc1)c1ccccc1` (stereo not given) stands 17.6%. For `N#Cc1ccccn1` the value was 13.1%. Under `C#CC(=O)[O][Sn]([c]1ccccc1)([c]1ccccc1)[c]1ccccc1` stands 99% (active); under `C=CCNCC(O)c1ccccc1` (stereo not given), 13.5%.

These data come from PubChem BioAssay (NCI).
